Source: PubChem (National Center for Advancing Translational Sciences (NCATS))
Most compounds without a hit are left out; they make up all but 19% or so of the library.
TDP1 cell noCPT – qHTS for Inhibitors of human tyrosyl-DNA phosphodiesterase 1 (TDP1): qHTS in cells in absence of CPT. DT40 Tdp1-/- hTDP1 cells, no CPT, ATP luminescence, 48 h. AID 686978, 2013. actives 15% (n = 420,000). Potency, µM (doses to about 46.2 µM), inactives show at the top dose activity change, negative = growth inhibition, most hits filed as inhibitors; further: potency means the concentration at half of the fitted maximal effect; nearly all actives have a fitted effect of over 55% in size
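Chicken DT40 Tdp1-/- cells complemented with human TDP1, screened without camptothecin (DMSO vehicle only), 400 cells/well. Compounds pin-transferred, cells incubated at 37 °C for at least 48 hr. Growth read as ATP-dependent luminescence (CellTiter-Glo, 30 min at RT).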
HT1080NT lethal – qHTS for induction of synthetic lethality in tumor cells producing 2HG: qHTS for the HT-1080-NT fibrosarcoma cell line. Potency, µM (highest dose often 46.1 µM), inactives show top-dose activity, negative = less viability, actives largely listed as cytotoxic. AID 686970, 2013. actives 1.6% (n = 360,000). HT-1080-NT fibrosarcoma viability, CellTiter-Glo ATP luminescence, 48 h;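 further: NT is the 2HG producing partner of a matched IDH1 knockdown line; potency means the concentration at half of the fitted maximal effect; 0% = DMSO-treated cells and -100% = media-only wells without cells; nearly all actives have a fitted effect of over 55% in size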
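750 cells/well, RPMI + 5% FBS; 2 h settle, compound pin-transfer, 48 h at 37 degrees C. CellTiter-Glo 10 min RT, luminescence. Normalized to DMSO and media-only wells.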
IL1B secr inh – qHTS for Inhibitors of Inflammasome Signaling: IL-1-beta AlphaLISA Primary Screen; THP-1 LPS/ATP IL-1B secretion, AlphaLISA, 16 h; active compounds read low; activity change, % at 57.5 µM; actives 4.7% (n = 360,000); in the data active means activity change below about -50%; inconclusive means mostly about -30% to -49%
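Secreted IL-1B measured by AlphaLISA bead assay after 16 h compound exposure of THP-1 cells; compounds (final up to 57.5 uM) added 1 h before LPS (250 ng/mL) and ATP (1.25 mM) stimulation; lower signal means less secretion.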
DT40 TDP1 CPT – qHTS for Inhibitors of human tyrosyl-DNA phosphodiesterase 1 (TDP1): qHTS in cells in presence of CPT | chicken DT40 Tdp1-/-;hTDP1 cells + 20 nM CPT, ATP luminescence, 48 h | Potency, µM (titrated, usually from 46.2 µM), for inactives: at the highest dose activity change, negative = growth inhibition, actives largely listed as inhibitors | actives 12% (n = 420,000); further: potency means the concentration at half of the fitted maximal effect; nearly all actives have a fitted effect of over 55% in size
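Chicken DT40 Tdp1-/- cells stably complemented with human TDP1 were seeded at 400 cells/well in medium containing 20 nM camptothecin, exposed to pin-transferred compounds, and grown at 37 °C for at least 48 hr. Viability was read as ATP luminescence.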
HT1080 IDH1KD tx – qHTS for induction of synthetic lethality in tumor cells producing 2HG: qHTS for the HT-1080-IDH1KD cell line. HT-1080 IDH1 knockdown viability, ATP luminescence, 48 h. Potency, µM (series often up to 46.1 µM), for inactives: at the top dose activity, negative = toxicity, usual class: cytotoxic. actives 2% (n = 360,000);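 further: potency means the concentration at half of the fitted maximal effect; 0% = DMSO wells and -100% = cell-free medium wells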
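In this qHTS, HT-1080 cells depleted of IDH1 are exposed for 48 h at 37 °C to compound titrations. Toxicity is scored from CellTiter-Glo luminescence, with DMSO as full viability and medium alone as none.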
An asterisk follows results filed as active; ? = inconclusive; nt = not tested or not shown. Unless noted, the call rests on the fitted dose curve; in most records, active means well fitted curve in the direction sought with a large enough effect; inconclusive means small, poorly fitted or top-dose-only effect, or another doubt; inactive means no such curve, though single readings can be large; an effect the other way counts as inactive or inconclusive. Unless noted, on the % scale 0 is the no-effect control and ±100 the full control effect.

SMILES | TDP1 cell noCPT | HT1080NT lethal | IL1B secr inh | DT40 TDP1 CPT | HT1080 IDH1KD tx
COc1ccc(NC(=O)C(=O)NCC2CCCN2S(=O)(=O)c2cccs2)cc1 (configuration not stated) | 2.06µM* | ? | -6.2 | 2.31µM* | ?
COc1cc(/C=N/NC(=O)c2cccc3ccccc23)ccc1OCC(N)=O | 5.8µM* | -8.4% | 65.0 | ? | -0.7%
Cn1cccc1/C=C1\SC(=Nc2ccc(O)cc2)NC1=O | 0.0231µM* | 0.517µM* | 131.7 | 0.0411µM* | 0.731µM*
Cn1c(SCC(=O)c2ccc3c(c2)OCO3)nnc1C1COc2ccccc2O1 (configuration not stated) | 16.4µM* | -0.7% | 7.5 | 20.6µM* | 7.7%
O=C(CCn1cccn1)N1CCCC(Nc2ccc(F)c(F)c2)C1 (configuration not stated) | -14.5% | -1.5% | -8.9 | -1.2% | 1.1%
COC(=O)c1cc2c(cc1NC(=O)c1cnn(-c3ccc(C)cc3)c1-n1cccc1)OCO2 | -4.5% | nt | nt | -8.0% | nt
COc1ccccc1N1CCN(C(=O)C2CCCN(S(=O)(=O)c3ccc(C)cc3)C2)CC1 (configuration not stated) | 10.3µM* | -23.2% | -26.2 | 16.4µM* | -9.0%
COC(=O)c1c(N)[nH]c(C(=O)c2ccccc2)c1-c1ccc(Br)cc1 | ? | 7.1% | 34.4 | 16.4µM* | -28.5%
O=C(c1cc2ccccc2oc1=O)N1CCN(c2ccc(Cl)cc2)CC1 | 20.6µM* | nt | nt | ? | nt
CC(=O)Oc1cc2cccc(OC(C)=O)c(=O)c2c(OC(C)=O)c1OC(C)=O | 18.4µM* | ? | 11.2 | 4.61µM* | -19.6%
COC(=O)N1CCC2(CC1)CN(c1ccccn1)C2 | -6.8% | nt | nt | 7.3% | nt
CCOc1ccc(S(=O)(=O)N2CCC(C(=O)NCCc3ccccc3)CC2)cc1 | 4.7% | -11.8% | 0.0 | -22.8% | -2.6%
COC(=O)c1ccc(C(=O)OC)c(NC(=S)N2CCN(c3cccc(Cl)c3)CC2)c1 | ? | -3.8% | 0.0 | -22.1% | -12.5%
Cc1c(C(=O)N2CCCCC2C)sc2nc3n(c(=O)c12)CCC3 (configuration not stated) | 0.4% | 17.7% | 11.2 | -10.3% | -1.1%
COc1ccc(-c2csc(N3CCN(C(=O)c4ccccc4)CC3)n2)cc1 | ? | 5.2% | -18.7 | ? | -0.1%
CC1(C)Cc2nc3sc4c(N(CCO)CCO)ncnc4c3cc2CO1 | ? | 0.6% | -1.8 | -29.1% | 5.0%
O=C(O)C1=CCC=CC1C(=O)O (configuration not stated) | -0.3% | -1.9% | -16.6 | -8.0% | -3.0%
Oc1ccc2ccccc2c1N=Nc1ccccn1 | 0.581µM* | ? | 23.3 | 0.651µM* | ?
O=C(N/N=C/c1ccc([N+](=O)[O-])s1)c1ccncc1 | 6.51µM* | -20.4% | -98.2* | 6.51µM* | ?
CC(C)C(=O)NC(c1ccc(N(C)C)cc1)c1c(O)ccc2ccccc12 (configuration not stated) | -13.3% | 1.6% | -1.8 | -19.7% | -13.8%
CCOC(=O)C1=C(COC(=O)CCOc2cc(C)ccc2C)NC(=O)NC1C (configuration not stated) | -24.3% | -0.7% | 4.8 | -4.0% | 2.2%
CC(C)NCC1CCc2cc(CO)c([N+](=O)[O-])cc2N1 (configuration not stated) | 1.8% | -6.4% | 17.8 | ? | 3.7%
COc1ccc2c(c1)C(=O)N1[C@H]3c4cc(Br)ccc4OC[C@@H]3[C@H](c3ccccc3)[C@]1(C)C(=O)N2 | ? | ? | -17.6 | ? | ?
Cc1cc(C)c2c(n1)nn1c(C)c(CCC(=O)Nc3ccc(C)c(Cl)c3)c(C)nc21 | ? | nt | nt | -14.4% | nt
Fc1ccccc1-c1nc(N2CCN(c3cccc(Cl)c3)CC2)c2ccccc2n1 | 23.1µM* | nt | nt | 13µM* | nt
O=C(C1CC1)N1CCc2cc(S(=O)(=O)N3CCCc4ccccc43)ccc21 | 14.6µM* | 0.1% | 4.5 | ? | -1.2%
Cc1ccc(C(=O)NCCCNC(=O)Cc2ccc(Cl)cc2)cn1 | -18.1% | 13.9% | 18.1 | -1.7% | 23.8%
